Results filed as inconclusive are left out. Where a call stands in place of a potency, no number is given. The source made the active and inactive calls. Unless noted, calls follow the shape of the full dose curve.

Test [1] in a line: Validation screen for inhibitors of Lassa infection (AID 463096). To be noted: Lassa virus infection, cell-based; series mostly up to 46.1 µM.
Test [2] can be described thus: Validation screen for small molecules that induce DNA re-replication in MCF 10A normal breast cells (AID 463097; active = well fitted activation curve with a large enough effect; also: nearly all actives have a fitted effect of over 60% in size). To be noted: MCF 10A cells, DNA re-replication phenotype imaging; series mostly up to 46.1 µM. In short, it runs like this: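 DNA re-replication was detected as a rise in nuclei with elevated Hoechst fluorescence after a 48 hr compound exposure of MCF 10A cells at 37 C.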
Potency is read from the fitted curve at half-maximal effect.

With `CC(C(O)c1ccc(O)cc1)N1CCC(Cc2ccccc2)CC1` (centres undefined), the Potency result in test [1] is “inactive”.

Turning to `O=C(O)CN(CCOCCOCCN(CC(=O)O)CC(=O)O)CC(=O)O`, in test [1], the Potency entry is “inactive”.

`O=C(Nc1ccc([N+](=O)[O-])cc1Cl)c1cc(Cl)ccc1O`: the Potency in test [1] was 5.01 µM (active). Same read-out and setting: as for `Fc1ccc(C(c2ccc(F)cc2)N2CCN(C/C=C/c3ccccc3)CC2)cc1`, the entry is “inactive”; as for `c1cnc(N2CCN(Cc3ccc4c(c3)OCO4)CC2)nc1`, “inactive”. On to `C[C@]12CCC(=O)C=C1CC[C@@H]1[C@@H]2CC[C@@]2(C)[C@H]1CC[C@]2(O)C(=O)CO`, for which the Potency entry in test [1] is “inactive”. The same measure, in the same setting: the result for `CCCn1cnc2c1c(=O)n(CCCCC(C)=O)c(=O)n2C` reads “inactive”. In the case of `CC(C)COCC(CN(Cc1ccccc1)c1ccccc1)N1CCCC1` (centres undefined), the Potency result in test [1] is “inactive”. The same measure, in the same setting: the result for `CCCOc1ccccc1-c1nc2n[nH]nc2c(=O)[nH]1` reads “inactive”; that for `Nc1ccn([C@H]2CC[C@@H](CO)O2)c(=O)n1`, “inactive”. For `COc1ccccc1N1CCN(CCCNc2cc(=O)n(C)c(=O)n2C)CC1`, the Potency result in test [1] is “inactive”. The same measure, in the same setting: as for `Cn1c(=O)c2c(ncn2C)n(C)c1=O`, the entry is “inactive”. Still for that read-out and setting: as for `C(=C\c1ccccc1)/CN1CCN(C(c2ccccc2)c2ccccc2)CC1`, the entry is “inactive”. On the same count and under the same terms, the result for `O=C(CCCN1CCC(O)(c2cccc(C(F)(F)F)c2)CC1)c1ccc(F)cc1` reads “inactive”; that for `CN(C)CCC(c1ccccc1)c1ccccn1` (centres undefined), “inactive”. For the compound `CCCCNc1cc(C(=O)O)cc(S(N)(=O)=O)c1Oc1ccccc1`, the Potency entry in test [1] is “inactive”. The same measure, in the same setting: the result for `Nc1c2c(nc3ccccc13)CCCC2` reads “inactive”. Still for that read-out and setting: as for `COc1ccccc1N1CCN(CC(O)COc2cccc3ccccc23)CC1` (centres undefined), the entry is “inactive”; as for `CCN(CC)CCOCCOC(=O)C1(c2ccccc2)CCCC1`, “inactive”.

Consider `C[C@]12CC[C@@H]3c4ccc(O)cc4CC[C@H]3[C@@H]1CCC2=O`, for which the Potency entry in test [1] is “inactive”. On the same count and under the same terms, the result for `CNCCC(Oc1ccccc1OC)c1ccccc1` (centres undefined) reads “inactive”.

Turning to `COc1nc(C)nc(Cl)c1NC1=NCCN1`, the Potency entry in test [1] was “inactive”. In the case of `NC(N)=NCCC[C@H](N)C(=O)O`, the Potency entry in test [1] is “inactive”. As for `COC(=O)C1=C(C)NC(C)=C(C(=O)OC)C1c1ccccc1[N+](=O)[O-]`, in test [2], the Potency is 12.6 µM (active).

For the origin of these results see PubChem BioAssay (NCATS).
